# Compounds without any hit were thinned out: in the full panel of roughly 83,000, 20% have a hit.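 Activity criterion: percent growth below 10, measured after cells in 96-well plates were exposed to a single compound concentration for 48 hours.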 Values without a mark were called inactive. Activity calls are given as the source filed them.
# System: HOP-92 NSCLC
# Test: NCI-60 one-dose screen, 48 h (100 = growth as untreated, 0 = no growth, -100 = all killed)
# Conditions: 10 µM unless noted
row,SMILES,growth
1,Cc1ccc(Cl)cc1NC(=O)c1cc2ccccc2cc1O,-10.5% (active)
2,CC1SC(c2ccc(OCc3ccccc3)cc2)N(NC(=O)C(O)(c2ccccc2)c2ccccc2)C1=O (stereo not drawn),50.7%
3,O=c1cc(C2NNC(=S)N2)c2ccc3ccccc3c2o1 (stereo not drawn),103%
4,Cc1ccc(Nc2nc(N)nc(CSCC(=O)NN)n2)cc1,95.6%
5,O=[N+]([O-])c1ccc(OCCO)cc1,81.2%
6,O=C(CSc1nnc(-c2ccc(NC(=O)c3cccnc3)cc2)o1)N[C@@H](Cc1ccc(O)cc1)C(=O)O,96.3%
7,O=C(/C=C/c1ccco1)c1ccc(Nc2nc(Nc3ccc(F)cc3)nc(Nc3ccc(Cl)cc3)n2)cc1,44.2%
8,CCOC(=O)c1c(-c2ccc(Cl)cc2)c(C#N)c(=O)n(-c2ccccc2CC)c1N,65.9%
9,COC(=O)[C@]12CC[C@@H](C)[C@H](C)[C@@H]1C1=CC[C@@H]3[C@@]4(C)C(C=O)=C[C@@](C)(COC(C)=O)C4=CC[C@@]3(C)[C@]1(C)CC2,-9.34% (active)
10,C[C@]12CC[C@@H]3c4cc(OC(F)F)c(O)cc4CC[C@H]3[C@@H]1CC[C@@H]2OS(N)(=O)=O,74.6%
11,NCCCNc1nc2ccccc2c2c(=O)c3cccc(Cl)c3sc12,38.1%
12,O=C(N=c1oc2ccccc2cc1-c1cc2ccccc2[nH]1)c1ccc(Cl)cc1,24%
13,CSc1n(Cc2ccc3ccccc3c2)c(C)c[n+]1Cc1ccc2ccccc2c1,-44.4% (active)
14,COC(=O)CCC1=C(C)C2=NC1=CC1=NC(=CC3=NC(=Cc4[nH]c(/c(=C(/C)O)c4C)=C2)C(C(C)=O)=C3C)C(C)=C1CCC(=O)OC,88.2%
15,COc1ccc(Nc2nnc(SCc3ccccc3F)s2)cc1,88.6%
16,O=C(N/N=C/C=C/c1ccc([N+](=O)[O-])o1)c1cc2ccccc2cc1O,-47.5% (active)
17,OC(COc1ccccc1Cl)COc1ccccc1Cl,102%
18,c1ccc(-c2nc([P+](c3ccccc3)(c3ccccc3)c3ccccc3)c(N3CCOCC3)o2)cc1,-21.4% (active)
19,O=C1CCc2c(sc3[nH]c(=S)n(-c4ccc(OC(F)(F)F)cc4)c(=O)c23)C1,-10.3% (active)

row,SMILES,growth
1,O=C(Nc1ccc(Cl)cc1)Nc1ccc(Cl)c(C(F)(F)F)c1,-14.8% (active)
2,COc1ccc(C2CC(c3cccc(OC)c3)=NN2C(=O)c2cc(OC)c(OC)c(OC)c2)cc1 (stereo not drawn),35.9%
3,CCOC(=O)C/C(C)=N\NC(=O)c1ccncc1,-2.59% (active)
4,COc1ccc2oc3c(C)c4c(c(C)c3c2c1)C(=O)N(Cc1ccccc1)C4=O,85.5%
5,CC(C)=C[C@@H]1c2c(c3ccccc3n(C)c2=O)O[C@H]2c3c(c4ccccc4n(C)c3=O)OC(C)(C)[C@@H]12,-4.59% (active)
6,Cc1ccc(NCCN(C)C)c2c(=O)c3ccccc3sc12,30.4%
7,C=C1C(=O)O[C@H]2[C@H]1CC/C(COC(=O)C(=O)c1c[nH]c3ccccc13)=C\CC[C@@]1(C)O[C@@H]21,-74.3% (active)
8,Oc1ccc(CN2CCC(N3CCOCC3)CC2)c2cccnc12,-16% (active)
9,O=C1CCC2=C3C4CCCCC4C(=O)C4CCCC(OC2C1)C34 (stereo not drawn),-2.29% (active)
10,Cc1cc(=O)[nH]c(N=Nc2c(O)[nH]c3ccccc23)n1,101%
11,COc1cc(/C=C/C(=O)N2CCN(C(=O)c3cc(OC)c(OC)c(OC)c3)CC2)ccc1OCCCN1C(=O)c2cccc3cccc(c23)C1=O,-0.534% (active)
12,Cc1ccc(S(=O)(=O)N/N=C\c2cc(Cl)ccc2O)cc1,72.9%
13,COc1cc(OC)cc(C2CC(=O)Nc3c2c(C)nn3-c2nc3ccccc3[nH]2)c1 (stereo not drawn),0.274% (active)
14,Cc1ccc(S(=O)(=O)n2cc(CNc3ccc(N4CCOCC4=O)cc3)c3ccccc32)cc1,38.6%
15,CC1O[C@@H](OC2[C@H](OC(=O)/C=C/c3ccc(O)c(O)c3)C(COC3O[C@H](C)C(O)C(O)[C@@H]3O)O[C@@H](OCCc3ccc(O)c(O)c3)[C@H]2O)[C@@H](O)C(O)[C@H]1O (stereo partly drawn),102%
16,CS(=O)c1cccc(-c2ccc3nc(N)n(-c4ccc(C(F)(F)F)cc4)c(=O)c3c2)c1 (stereo not drawn),66.1%
17,CCOc1ccccc1-n1c(CN2CCN(C(=O)COc3ccc(CNCCCCCCN4C5CCCC4CC(OC(=O)Nc4cc(C)ccc4OC)C5)cc3)CC2)nc2ccccc2c1=O (stereo not drawn),-90.2% (active)
18,O=C(O)CN1C(=O)CCC1=O,97.2%
19,Cc1cccc(NC(=O)CSc2nc3ccccc3[nH]2)c1,88.4%

# Source: PubChem BioAssay (NCI)
